Screen size: about 53,000 sequences; about 3,700 (7%) were called active.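 The calls were made as follows: active = gene knockdowns whose robust z-score for IL-1 alpha signal is at least 2 or at most -2, so actives lie on both sides; inactive = the rest.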 Many of the other results were omitted from the sample, so actives are more common in it than they were.
Test: Components of the Cytosolic LPS Sensing Pathway: Gene Identification via Genome-wide siRNA Screen;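 also: robust z of the log signal after scaling to non-targeting control siRNA wells of the plate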
Conditions: RAW264.7 macrophages, IL-1a HTRF, actives lie on both sides, screened at 100 nM (by protocol), cells primed 5 h with Pam3CSK4 first
Procedure, shortened: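 Three distinct siRNAs per gene were tested singly at 100 nM in RAW264.7 macrophages. Following Pam3CSK4 priming and 24 hour LipidA transfection, IL-1a secretion was read by HTRF.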

z-score, inactive:
GCCUUCCAGUCAGUGAAAUTT against Foxn1 -0.174
GGAAGGUUUGUUGUUUUGUTT against Apon -1.58
CGAUCGAAUCCUUAAGUACTT against Ttll1 -0.0193
GUUGUCCAUAUCAUGUUUGTT against Olfr569 1.28
GGAUGAUUCAUUCAGUGAUTT against Adcy9 0.918
GGACUUUGUCACCAUGACGTT against Pef1 0.105
GCCAAUGCCCUUGUGCAAATT against Olfr344 0.301
GGUGUCUGGUUCAUAAAGGTT against Lcn4 -0.344
GGAAAUCGAUAGUUUCUUCTT against Olfr1302 -0.0687
GCUAGGAUUGUUCACAAACTT against Spdef -0.707
GGUCUUAAUCUCAGGAUGATT against Car5a -0.294
GGAGAUUCACUUUCUAUCUTT against B3gnt9 0.656
GGUUGAGUAGUUGAUUUUCTT against Hemgn 0.663
GCUUCCUUCUGCUAGAUGGTT against Oxct2a -0.409
GCCGAGUUUACUUGUUUGATT against Exd1 0.554
AUCUAUUCGAAUCAGGAAGTT against Epsti1 -0.102
GCAGGUGGUACGCAGACUATT against Ulk1 -0.0204
CGCACAUGAAGCCACAUAUTT against Plekhb1 -0.176
GGCUUUGAGAGUUUGUCACTT against 2410004B18Rik -1.62
GAUAAUGACCAGGCUACCATT against Magea7-ps 0.069
GGAGGAGUCUUGAAUCCAGTT against Yod1 -0.122
GGAAAUAUCCAAGAAUCCCTT against Bbs4 -0.0724
CCAUCUAACCCUAUAUUAGTT against G6pdx -1.21
GCAGUUUGUGGAUAUGUCATT against Treh 0.604
GGCGACACAAUAAGACAGATT against Wdr19 0.648

z-score, active:
GGAGUUUUGUGAACUAUGATT against Slc36a3 -2.73
CGCUCUGUUAAUGCAGGAUTT against Papss1 3.22
GGGCCAAAUUUGAAUCCCUTT against Rcan1 -2.09
GGAUGGAUGUUUGCAUAAATT against Msx2 5.06
CCAUGUUAGAACUGGGACUTT against Tafa2 2.44

Source: PubChem BioAssay AID1508600 (Functional Genomics Laboratory (NCATS/FGL), 2020)
